Measurements reported in PubChem BioAssay.
A number with no mark means an inactive call. Activity calls are given as the source filed them. Cut-off read from the data, not from the text of the source, unless noted: active = inhibition above about 36%; inactive = the rest.

Assays:
[1] = target: Nuclear receptor coactivator 3 (Homo sapiens) (UniProt Q9Y6Q9); assay: SRC3 coactivator transcriptional activity inhibitors, confirmation, cell-based, luminescence, quadruplicate (AID 588792;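 active = mean inhibition over 43.08%, the solvent-only control mean plus 3 SD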;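 note: 0% = DMSO treated cells and 100% = gossypol at 36 µM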); conditions: HEK293 GAL4-SRC3 luciferase reporter, at 3.6 µM, active compounds read high
[2] = test system: transactivating tegument protein VP16 (Human herpesvirus 1), Gal4-VP16 luciferase reporter; assay: VP16 transactivation inhibitors, counter-screen for SRC3 inhibitor project, cell-based, luminescence, high throughput (AID 588794; in the data active = inhibition above about 30%); conditions: mammalian cells, VP16-driven luciferase reporter luminescence; at 3.6 µM; active compounds read high
[3] = target: Nuclear receptor coactivator 1 (Homo sapiens) (UniProt Q15788); assay: SRC1 coactivator transcriptional activity inhibitors, confirmation, cell-based, luminescence, quadruplicate (AID 588820;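 active = mean inhibition above 46.68%, the untreated control wells mean plus 3 SD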;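 note: 0% = DMSO wells and 100% = gossypol 36 µM treated wells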); conditions: HEK293 GAL4-SRC1 luciferase reporter, at 3.6 µM, active compounds read high
Nuclear receptor coactivator 1 (Homo sapiens), sequence (Q15788 whole entry, looked up, the tested form may be a part): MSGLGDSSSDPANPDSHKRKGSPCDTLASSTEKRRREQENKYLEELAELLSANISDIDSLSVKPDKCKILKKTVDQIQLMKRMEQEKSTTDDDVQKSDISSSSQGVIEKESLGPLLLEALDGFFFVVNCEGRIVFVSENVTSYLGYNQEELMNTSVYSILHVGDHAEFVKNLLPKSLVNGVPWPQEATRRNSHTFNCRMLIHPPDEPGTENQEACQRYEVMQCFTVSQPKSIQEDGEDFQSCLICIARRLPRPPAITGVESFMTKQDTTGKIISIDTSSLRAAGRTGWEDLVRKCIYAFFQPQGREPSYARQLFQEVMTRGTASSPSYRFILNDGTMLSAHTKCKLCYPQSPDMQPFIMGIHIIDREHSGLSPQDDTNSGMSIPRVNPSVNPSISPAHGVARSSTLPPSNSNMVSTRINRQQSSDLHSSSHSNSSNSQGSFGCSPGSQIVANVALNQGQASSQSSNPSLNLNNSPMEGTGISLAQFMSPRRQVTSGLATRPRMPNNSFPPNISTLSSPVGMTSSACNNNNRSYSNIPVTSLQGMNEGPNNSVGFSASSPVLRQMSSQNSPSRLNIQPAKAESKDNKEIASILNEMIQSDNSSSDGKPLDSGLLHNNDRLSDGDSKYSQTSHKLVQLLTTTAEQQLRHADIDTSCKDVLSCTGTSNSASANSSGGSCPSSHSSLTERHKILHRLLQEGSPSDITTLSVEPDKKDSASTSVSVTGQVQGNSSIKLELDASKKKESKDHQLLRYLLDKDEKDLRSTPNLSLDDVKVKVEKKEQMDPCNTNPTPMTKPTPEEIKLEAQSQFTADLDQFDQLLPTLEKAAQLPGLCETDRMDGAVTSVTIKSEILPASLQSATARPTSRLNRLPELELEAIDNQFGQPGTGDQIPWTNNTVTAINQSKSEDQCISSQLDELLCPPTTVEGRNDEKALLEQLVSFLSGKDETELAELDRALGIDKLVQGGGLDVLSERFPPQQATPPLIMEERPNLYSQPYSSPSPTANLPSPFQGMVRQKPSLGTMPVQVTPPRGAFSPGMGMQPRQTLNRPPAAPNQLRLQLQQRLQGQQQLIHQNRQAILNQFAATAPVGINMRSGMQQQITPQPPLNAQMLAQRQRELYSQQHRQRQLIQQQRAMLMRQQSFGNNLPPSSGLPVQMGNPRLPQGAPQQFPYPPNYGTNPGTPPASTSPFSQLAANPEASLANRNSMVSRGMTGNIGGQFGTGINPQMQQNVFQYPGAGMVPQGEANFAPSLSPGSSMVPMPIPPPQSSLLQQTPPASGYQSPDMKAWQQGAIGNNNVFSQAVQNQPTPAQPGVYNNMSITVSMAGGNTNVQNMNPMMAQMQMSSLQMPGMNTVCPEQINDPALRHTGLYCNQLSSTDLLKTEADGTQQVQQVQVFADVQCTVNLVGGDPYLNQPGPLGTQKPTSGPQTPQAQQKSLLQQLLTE

[4] = VP16 transactivation inhibitors, counter-screen for SRC1 inhibitor project, cell-based, luminescence, high throughput (AID 588824; in the data active = inhibition above about 25%); conditions: cell-based VP16 transactivation luciferase luminescence; at 3.6 µM; active compounds read high
[5] = StAR promoter reporter inhibitors, counter-screen for LRH-1 inverse agonist project, cell-based, luminescence, high throughput (AID 651611; in the data active = inhibition above about 28%); conditions: StAR promoter luciferase reporter counterscreen, at 3.6 µM, active compounds read high
[6] = target: Nuclear receptor subfamily 5 group A member 2 (Homo sapiens) (UniProt O00482); assay: LRH-1 (NR5A2) inverse agonists, retest, confirmation, cell-based, luminescence (AID 651613; in the data active = inhibition above about 42%;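 note: HEK293T cells co-transfected with LRH-1 and StAR promoter luciferase reporter; 0% = vehicle wells and 100% = parental cells lacking receptor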); conditions: cell-based LRH-1 luciferase reporter, inverse agonism; at 3.6 µM; active compounds read high
Nuclear receptor subfamily 5 group A member 2 (Homo sapiens), sequence (O00482 whole entry, looked up): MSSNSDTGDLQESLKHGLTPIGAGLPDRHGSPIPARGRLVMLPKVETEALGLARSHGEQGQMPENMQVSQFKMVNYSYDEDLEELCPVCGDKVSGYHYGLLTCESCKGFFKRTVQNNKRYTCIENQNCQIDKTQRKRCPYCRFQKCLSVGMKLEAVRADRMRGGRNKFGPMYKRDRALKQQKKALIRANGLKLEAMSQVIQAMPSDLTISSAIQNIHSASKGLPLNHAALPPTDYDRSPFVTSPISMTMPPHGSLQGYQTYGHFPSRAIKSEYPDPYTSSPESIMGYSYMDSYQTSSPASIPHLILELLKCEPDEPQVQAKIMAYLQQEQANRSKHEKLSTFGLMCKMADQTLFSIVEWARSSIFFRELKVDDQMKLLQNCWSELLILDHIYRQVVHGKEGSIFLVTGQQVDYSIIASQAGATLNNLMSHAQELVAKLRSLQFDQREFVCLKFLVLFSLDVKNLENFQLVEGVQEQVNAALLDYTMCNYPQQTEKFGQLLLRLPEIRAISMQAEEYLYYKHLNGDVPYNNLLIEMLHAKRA

[7] = target: Steroidogenic factor 1 (Homo sapiens) (UniProt Q13285); assay: SF1 (NR5A1) inverse agonists, counter-screen for LRH-1 inverse agonist project, cell-based, luminescence, high throughput (AID 651614; in the data active = inhibition above about 44%;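 note: cells cotransfected with StAR promoter reporter and SF1 expression vector; 0% = vehicle on cells with receptor and 100% = vehicle on cells lacking receptor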); conditions: cell-based SF1 luciferase reporter, at 3.6 µM, active compounds read high
Steroidogenic factor 1 (Homo sapiens), sequence (Q13285 whole entry, looked up, the tested form may be a part): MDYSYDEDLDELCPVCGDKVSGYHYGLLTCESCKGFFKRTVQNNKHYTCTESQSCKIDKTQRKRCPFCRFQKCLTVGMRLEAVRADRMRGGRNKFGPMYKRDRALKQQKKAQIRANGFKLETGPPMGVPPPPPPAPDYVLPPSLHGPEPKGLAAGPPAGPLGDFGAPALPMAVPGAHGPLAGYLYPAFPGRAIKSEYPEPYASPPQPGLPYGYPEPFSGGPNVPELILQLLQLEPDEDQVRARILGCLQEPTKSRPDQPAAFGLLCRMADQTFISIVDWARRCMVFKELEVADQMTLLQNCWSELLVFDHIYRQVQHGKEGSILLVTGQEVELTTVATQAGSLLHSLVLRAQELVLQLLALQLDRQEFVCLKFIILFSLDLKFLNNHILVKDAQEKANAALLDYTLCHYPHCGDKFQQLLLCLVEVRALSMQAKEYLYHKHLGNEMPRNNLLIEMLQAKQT

[8] = VP16 transactivation reporter inhibitors, counter-screen for LRH-1 inverse agonist project, cell-based, luminescence, high throughput (AID 651615; in the data active = inhibition above about 33%); conditions: Gal4-VP16 luciferase reporter cells, at 3.6 µM, active compounds read high
[9] = test system: transactivating tegument protein VP16 (Human herpesvirus 1); assay: VP16 transactivation reporter inhibitors, counter-screen for SRC2 inhibitor project, cell-based, luminescence, single concentration (AID 652007); conditions: cell-based VP16 transactivation luciferase reporter, at 8.9 µM, active compounds read high
[10] = target: Nuclear receptor coactivator 2 (Homo sapiens) (UniProt Q15596); assay: SRC2 coactivator transcriptional activity inhibitors, confirmation, cell-based, luminescence, HEK293, triplicate (AID 652008;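 active = mean inhibition above 46.5%, the solvent-only control mean plus 3 SD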;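 note: 0% = DMSO-treated cells and 100% = Gossypol at 36 µM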); conditions: HEK293 GAL4-SRC2 luciferase reporter, at 8.9 µM, active compounds read high
Nuclear receptor coactivator 2 (Homo sapiens), sequence (Q15596 whole entry, looked up, the tested form may be a part): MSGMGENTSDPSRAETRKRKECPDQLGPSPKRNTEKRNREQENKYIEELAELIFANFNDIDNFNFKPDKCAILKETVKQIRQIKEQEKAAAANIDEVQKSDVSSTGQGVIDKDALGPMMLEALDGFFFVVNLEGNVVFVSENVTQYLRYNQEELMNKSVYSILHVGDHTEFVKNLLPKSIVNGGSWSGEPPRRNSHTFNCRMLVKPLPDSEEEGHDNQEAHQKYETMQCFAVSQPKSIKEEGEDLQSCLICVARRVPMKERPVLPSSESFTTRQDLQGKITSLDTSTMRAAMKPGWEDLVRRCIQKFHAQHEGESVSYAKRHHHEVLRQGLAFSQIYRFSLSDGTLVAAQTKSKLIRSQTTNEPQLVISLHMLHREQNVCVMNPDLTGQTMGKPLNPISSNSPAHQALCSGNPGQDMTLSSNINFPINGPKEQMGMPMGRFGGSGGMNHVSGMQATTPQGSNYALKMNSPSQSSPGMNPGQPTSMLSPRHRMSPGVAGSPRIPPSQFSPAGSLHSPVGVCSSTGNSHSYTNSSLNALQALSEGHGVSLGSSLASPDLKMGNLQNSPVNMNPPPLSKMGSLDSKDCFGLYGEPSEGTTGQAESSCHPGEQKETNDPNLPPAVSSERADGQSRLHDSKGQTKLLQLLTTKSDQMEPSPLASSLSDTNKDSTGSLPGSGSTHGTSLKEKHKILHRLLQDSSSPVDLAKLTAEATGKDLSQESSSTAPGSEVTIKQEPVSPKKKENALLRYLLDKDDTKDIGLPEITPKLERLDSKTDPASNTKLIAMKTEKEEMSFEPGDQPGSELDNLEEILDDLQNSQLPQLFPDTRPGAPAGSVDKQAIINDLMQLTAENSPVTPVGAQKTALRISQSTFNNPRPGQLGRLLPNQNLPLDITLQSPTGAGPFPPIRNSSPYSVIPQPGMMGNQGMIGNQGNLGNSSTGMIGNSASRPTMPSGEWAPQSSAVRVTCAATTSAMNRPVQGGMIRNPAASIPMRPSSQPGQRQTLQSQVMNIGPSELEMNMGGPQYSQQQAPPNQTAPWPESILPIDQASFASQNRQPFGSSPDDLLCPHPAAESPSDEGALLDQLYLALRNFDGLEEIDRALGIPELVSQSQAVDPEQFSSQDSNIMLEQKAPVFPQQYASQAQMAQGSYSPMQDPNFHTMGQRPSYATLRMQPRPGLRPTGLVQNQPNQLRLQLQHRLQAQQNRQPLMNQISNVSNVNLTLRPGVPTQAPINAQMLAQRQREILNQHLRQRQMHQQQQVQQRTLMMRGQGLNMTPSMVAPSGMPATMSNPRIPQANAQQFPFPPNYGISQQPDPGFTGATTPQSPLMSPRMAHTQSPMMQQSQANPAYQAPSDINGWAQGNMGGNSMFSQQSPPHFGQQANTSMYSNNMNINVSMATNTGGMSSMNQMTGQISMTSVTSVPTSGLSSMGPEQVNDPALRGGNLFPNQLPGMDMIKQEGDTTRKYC

CC(C)(C)c1ccc(C(=O)O/N=C(\N)c2ccccc2)cc1
inhibition [1]: 74.5% (active) | inhibition [2]: 73.6% (active) | inhibition [3]: 61.1% (active) | inhibition [4]: 58.3% (active) | inhibition [5]: 61.9% (active) | inhibition [6]: 55% (active) | inhibition [7]: 64.8% (active) | inhibition [8]: 51.1% (active) | inhibition [9]: 76.9% (active) | inhibition [10]: 87.7% (active)

CC(O)CC(=O)OC[C@]12CC[C@H]3[C@@](C)(CC[C@H]4C(C)(C)CCC[C@]34C)[C@@H]1CC(C1=CC(=O)OC1O)O2 (stereo not given in full)
inhibition [1]: 30.2% | inhibition [2]: 53.4% (active) | inhibition [3]: 31% | inhibition [4]: 43.4% (active) | inhibition [5]: 51.2% (active) | inhibition [6]: 76.6% (active) | inhibition [7]: 80.5% (active) | inhibition [8]: 75.2% (active) | inhibition [9]: 50.6% (active) | inhibition [10]: -41%

Cc1cc(C)c2c(N)c(C(=O)Nc3ncc(C)s3)sc2n1
inhibition [1]: 49.7% (active) | inhibition [2]: 34.4% (active) | inhibition [3]: -42.2% | inhibition [4]: 24.3% | inhibition [5]: 36.9% (active) | inhibition [6]: 14.3% | inhibition [7]: 55.7% (active) | inhibition [8]: 4.69% | inhibition [9]: 55.6% (active) | inhibition [10]: 77.2% (active)

CC1=C(C(=O)OCc2ccc3c(c2)OCO3)C(c2ccc(F)cc2)NC(=O)N1 (stereo not given)
inhibition [1]: 77.2% (active) | inhibition [2]: 66.2% (active) | inhibition [3]: 70.7% (active) | inhibition [4]: 67.6% (active) | inhibition [5]: 49.1% (active) | inhibition [6]: 71.3% (active) | inhibition [7]: 62.8% (active) | inhibition [8]: 85.2% (active) | inhibition [9]: 16.1% | inhibition [10]: 58.7% (active)
